# According to PubChem BioAssay (Tox21):
# Records with an inconclusive call do not appear. Activity calls are given as the source filed them. Calls follow the shape of the dose curve; as a rule, active = well fitted cell-killing curve with a large enough effect in the repeat runs; inconclusive = weak or mixed curves, or effect the other way; inactive = flat fitted curve, though single readings scatter.
# Experiment: cAMP Responsive Elements (CRE) small molecule agonists, cell-based qHTS assay: qHTS cell viability counter screen (AID 2060914);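 also: viability read after 3 h of compound exposure; nearly all actives have a fitted effect of over 50% in size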
# Settings: CRE-bla HEK293T viability, CellTiter-Glo luminescence, 5 h; series mostly up to 92.4 µM; activity change, negative = cytotoxicity: at the top concentration
# From the text: National Center for Advancing Translational Sciences [NCATS]
# Division of Preclinical Innovation [DPI]
# U.S. Environmental Protection Agency [EPA]
# National Institutes of Environmental Health Sciences [NIEHS]
# National Toxicology Program [NTP]
# U.S. Food and Drug Administration [FDA]
# CREB (cyclic-AMP Responsive Element Binding Protein) is a cellular transcription factor. It binds to certain DNA sequences called cAMP Responsive Elements (CRE) and regulates the transcription of the genes. […] This cell line can be used to find agonists/antagonists of the cyclic AMP signaling pathway. The activation of the report gene under culture conditions can be detected by fluorescence intensity. This cell line has been used to screen the Tox21 10K compound library to identify agonists that induce oxidative stress. The cytotoxicity of the Tox21 compound library against the CRE-bla cell line was tested in parallel by measuring the cell viability using CellTiter-Glo assay (Promega, Madison, WI) in the same wells.
# Tox21 Assay Protocol Summary:
# CRE-bla Hek 293T cells were suspended in assay medium (DMEM containing 10% dialyzed FBS, 0.1 mM NEAA, 1 mM sodium pyruvate and 25 mM HEPES) and dispensed at 2,000 cells/5 uL /well into 1536-well black wall/clear bottom plates using a Multidrop Combi (ThermoFisher Scientific, Waltham, MA) dispenser. After the assay plates were incubated at 37 C/5% CO2 for 18 hrs, 23 nL of compounds dissolved in DMSO, positive controls or DMSO only was transferred to the assay plate by a pintool workstation (Kalypsys, San Diego, CA). After the plates were incubated at 37 C/5% CO2 for 3 hrs, 1 uL of LiveBLAzer B/G FRET substrate (Invitrogen, Carlsbad, CA) was added to each well using Bioraptr Flying Reagent Dispenser (FRD, Aurora Discovery, San Diego, CA). The plates were incubated at room temperature for 2 h, then fluorescence intensities were measured using an Envision plate reader (PerkinElmer, Shelton, CT) at Excitation 405nm, Emission 460nm and 530nm. The % activity was determined from the ratio of 460nm/530nm. For cell viability readout that measures cytotoxicity, 4 uL /well of CellTiter-Glo reagent was added into the assay plates using Bioraptr FRD. After 30 min incubation at room temperature, the luminescence intensity in the assay plates was measured using a ViewLux (PerkinElmer, Shelton, CT) plate reader.
# % is scaled to controls: 0 for no effect and ±100 for the full control effect; potency is read from the fitted curve at half-maximal effect.
SMILES,"activity change, negative = cytotoxicity",Potency
OCCCBr,-0.553% (inactive),–
CC(O)CCO (stereo not given),–,inactive
COP(=O)(O)OC,2.72% (inactive),–
CC(C)(C)C(O)C(Oc1ccc(-c2ccccc2)cc1)n1cncn1 (stereo not given),12.4% (inactive),–
CCCCOP(=O)(CCCC)OCCCC,6.39% (inactive),–
Clc1nc(Cl)nc(Cl)n1,–,inactive
CC(C)CC(N(C)C)C1(c2ccc(Cl)cc2)CCC1 (stereo not given),-11.7% [at 42.5 µM] (inactive),–
ClCCN1CCCC1,-1.95% [at 42.5 µM] (inactive),–
ClC(Cl)C(Cl)Cl,0.399% (inactive),–
O=C1Nc2ccc(Cl)cc2C(c2ccccc2)=NC1O (stereo not given),–,inactive
ClC(Cl)=C(Cl)Cl,-2.13% (inactive),–
CNP(=O)(OC)Oc1ccc(C(C)(C)C)cc1Cl (stereo not given),-0.321% (inactive),–
CCCCC(CC)COP(=O)(Oc1ccccc1)Oc1ccccc1 (stereo not given),-15.5% (inactive),–
CCCCCCCCCCCCBr,-15.9% (inactive),–
CC(COc1ccc(Oc2ccccc2)cc1)Oc1ccccn1 (stereo not given),-19.8% (inactive),–
N#CCCl,-15.4% (inactive),–
O=S1OC[C@@H]2[C@H](CO1)[C@]1(Cl)C(Cl)=C(Cl)[C@@]2(Cl)C1(Cl)Cl (stereo not given in full),-21.1% (inactive),–
CCOP(=O)(OCC)SCCSCC,–,inactive
Oc1cc(Cl)ccc1Oc1ccc(Cl)cc1Cl,–,62.6 µM (active)
CC1(C)C(C=C(Cl)Cl)C1C(=O)OC(C#N)c1ccc(F)c(Oc2ccccc2)c1 (stereo not given),-18.7% (inactive),–

SMILES,"activity change, negative = cytotoxicity",Potency
O=C(O)C(F)(F)C(F)(F)C(F)(F)C(F)(F)C(F)(F)C(F)(F)C(F)(F)F,4.51% (inactive),–
COc1ccc(C=O)cc1O,-23% (inactive),–
ClCC(Cl)CCl,–,inactive
CCCCOC(=O)c1ccccc1C(=O)OCc1ccccc1,0.99% (inactive),–
Cc1ccc2c(c1N)C(=O)c1ccccc1C2=O,–,inactive
Clc1ccc(Cl)c(Cl)c1,1.21% (inactive),–
O=c1oc2ccccc2c(O)c1C(CC(O)c1ccc(-c2ccc(Br)cc2)cc1)c1ccccc1 (stereo not given),–,inactive
ClC1=C(Cl)[C@]2(Cl)[C@H]3[C@H]([C@H]4C=C[C@H]3C4)[C@@]1(Cl)C2(Cl)Cl,-21.6% (inactive),–
CCc1ccccc1N,-4.19% (inactive),–
CN1C2CCC(C)(C)C1CC(OC(=O)C(O)(c1cccs1)c1cccs1)C2 (stereo not given),0.661% [at 42.5 µM] (inactive),–
N#Cc1ccc(O)cc1,-13% (inactive),–
CC[C@H]1C[C@@H]2C[C@H]3c4[nH]c5ccc(OC)cc5c4CCN(C2)[C@@H]13,5.36% (inactive),–
OCC(Br)CBr (stereo not given),2.12% (inactive),–
O=C(O)COc1ccc(Cl)cc1Cl,–,inactive
CC(C)c1cccc(C(C)C)c1O,–,inactive
CC(=O)[C@H]1CC[C@H]2[C@@H]3CC[C@H]4C[C@H](O)CC[C@]4(C)[C@H]3C(=O)C[C@]12C,1.92% [at 42.5 µM] (inactive),–
CCC(C)(C)c1ccc(O)cc1,–,inactive
CC1=C(C(=O)Nc2ccccc2)SCCO1,–,inactive
Clc1ccccc1-c1nnc(-c2ccccc2Cl)nn1,–,inactive
NC(=O)CCl,-10.2% (inactive),–
